Compounds without any hit were thinned out: in the full panel of roughly 83,000, 20% have a hit.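 Growth was measured after 48 h exposure to one concentration of compound in 96-well plates. Values under 10 count as active.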 Values without a mark were called inactive. The source made the active and inactive calls.
Assays:
Assay in all cases: NCI-60 one-dose screen, 48 h (100 = growth as untreated, 0 = no growth, -100 = all killed)
Settings in all cases: 10 µM unless noted
SR leukemia = system: SR leukemia
RPMI-8226 leukemia = system: RPMI-8226 leukemia
OVCAR-8 ovarian = system: OVCAR-8 ovarian
OVCAR-5 ovarian = system: OVCAR-5 ovarian
OVCAR-4 ovarian = system: OVCAR-4 ovarian
SK-OV-3 ovarian = system: SK-OV-3 ovarian
IGROV1 ovarian = system: IGROV1 ovarian
OVCAR-3 ovarian = system: OVCAR-3 ovarian
HS 578T breast = system: HS 578T breast
NCI/ADR-RES ovarian = system: NCI/ADR-RES ovarian

Compound	growth (SR leukemia)	growth (RPMI-8226 leukemia)	growth (OVCAR-8 ovarian)	growth (OVCAR-5 ovarian)	growth (OVCAR-4 ovarian)	growth (SK-OV-3 ovarian)	growth (IGROV1 ovarian)	growth (OVCAR-3 ovarian)	growth (HS 578T breast)	growth (NCI/ADR-RES ovarian)
Cc1ccc2oc(=O)cc(C3c4ccc([nH]4)C(c4cc(=O)oc5ccc(C)cc45)c4ccc([nH]4)C(c4cc(=O)oc5ccc(C)cc45)c4ccc([nH]4)C(c4cc(=O)oc5ccc(C)cc45)c4ccc3[nH]4)c2c1 (stereo not given)	-36.5% (active)	-21.3% (active)	-47.8% (active)	-11.7% (active)	-6.02% (active)	-30.7% (active)	-20.1% (active)	-65% (active)	-37% (active)	-25% (active)
O=[N+]([O-])c1cnc(N2CCN(CC3CC3)CC2)nc1N1CCN(CC2CC2)CC1	115%	100%	104%	92.2%	95%	111%	90.6%	98.6%	77.5%	90.2%
COc1ccc(CCNc2nc3c(c(=O)n(Cc4ccc(Br)cc4)c(=O)n3C)n2C)cc1OC	98.9%	78.5%	90.5%	94%	80.1%	94.9%	83.2%	98.4%	91.1%	82.9%
CC(C)(CCCN=C(N)Nc1ccc(Cl)cc1)c1ccc(F)cc1	-13.6% (active)	11%	87.3%	75.8%	54.4%	94.7%	55.2%	71.2%	83.2%	73.8%
COc1nc2c(c(=O)n1C)CN(Cc1ccccc1)C=N2	98.7%	86.6%	96.7%	105%	116%	87.3%	93.7%	105%	113%	113%
C=C1c2nc3ccccc3n2C=C(c2ccc(OC)cc2)N1Cc1ccccc1	47.3%	39.4%	88.3%	101%	80.1%	107%	96.7%	85.4%	116%	77.4%
O=C(/C=C/c1ccc(C(F)(F)F)cc1)Nc1ccc(C=C2c3ccccc3C(=O)c3ccccc32)cc1	18.6%	10.4%	55.7%	84.2%	47.5%	77.9%	111%	44.1%	78.5%	60%
COc1cccc(/C=C2\Oc3cc(OCCN4CCCC4)ccc3C2=O)c1	22.2%	91.7%	98.4%	100%	111%	108%	98.6%	97%	91.8%	93.8%
N=C(N)c1ccc(-c2ccc(-c3ccc4ccccc4c3)s2)s1	-37.2% (active)	-18.3% (active)	3.43% (active)	-0.924% (active)	-21.3% (active)	95.7%	5.62% (active)	-76.1% (active)	91.6%	-42% (active)
Cc1cc(C)nc(SC2=C(Nc3cccc(Cl)c3)C(=O)N(Cc3ccccc3)C2=O)n1	28.8% [30 µM]	23.3% [30 µM]	52.5% [30 µM]	107% [30 µM]	61.9% [30 µM]	113% [30 µM]	43.3% [30 µM]	68.6% [30 µM]	97.8% [30 µM]	55.5% [30 µM]
O=C1c2ccccc2OC=C(c2ccccc2)N1CCCCNc1ccc(S(=O)(=O)Nc2ncccn2)cc1	78.9%	83.2%	92.2%	105%	106%	96.6%	104%	104%	92.8%	98.6%
COc1ccccc1Nc1nc(-c2cc3cccc(C(F)(F)F)c3oc2=O)cs1	10.2%	16.8%	9.28% (active)	67%	37.1%	31.3%	22.9%	-21.7% (active)	31.4%	15%
O=C(O)c1c(=O)cccc2ssc12	-9.58% (active)	4.35% (active)	24.1%	-52.8% (active)	-37.1% (active)	39.1%	76.1%	-34.3% (active)	22.4%	29.2%
Cn1cc(-c2nonc2-c2c[nH]c3ccc(F)cc23)c2cccnc21	58.7%	69.2%	89.1%	90.9%	71.3%	87.1%	61.7%	82%	72.9%	73.1%
CCCc1cc(=O)n2c(C(=O)Nc3ccc(F)cc3)c(C(=O)Nc3ccc(F)cc3)sc2n1	53.4% [30 µM]	78.2% [30 µM]	16.6% [30 µM]	74.7% [30 µM]	36.9% [30 µM]	48.5% [30 µM]	72.6% [30 µM]	35.3% [30 µM]	6.12% [30 µM] (active)	33% [30 µM]
COc1ccc2c(c1)C(=O)/C(=C/c1cccnc1)CC2	30.7%	1.31% (active)	96.8%	93%	93.4%	101%	101%	98.6%	115%	94.8%
COc1ccccc1NS(=O)(=O)c1ccc2oc(SC(C)C)nc2c1	54.9%	52.2%	83.1%	82.1%	53%	114%	92.1%	85.7%	95.4%	43.8%
COc1cccc2c1C(=O)c1c(O)c3c(c(O)c1C2=O)C[C@](O)(C(=O)CO)C[C@H]3O[C@@H]1C[C@@H](NC(=O)CCCCCN(C)C2(c3ccc(F)cc3)CC3CCC2C3)[C@H](O)[C@@H](C)O1 (stereo not given in full)	-45.7% (active)	-35.4% (active)	21.5%	-51.6% (active)	0.206% (active)	79.5%	56%	5.02% (active)	57.6%	80.2%
O=C(N/N=C/c1ccccc1O)c1ccccc1Nc1ccnc(C(F)(F)F)c1	-13.9% (active)	-22% (active)	14.9%	20.6%	22.4%	11.4%	1.57% (active)	35.7%	34.3%	7.23% (active)
COc1ccc(-c2nnc(SCC(=O)c3ccc(Cl)cc3)o2)cc1	105%	101%	99%	93.3%	98%	104%	105%	103%	109%	95.6%
CCOc1nc(-c2ccccc2)cc2c(O)c(C(=O)O)[nH]c(=O)c12	98.1%	58.1%	107%	104%	99%	97.5%	96.1%	101%	104%	60.9%
Cn1cc(C(=O)c2nc(-c3c[nH]c4ccc(Br)cc34)no2)c2cc(F)ccc21	101%	99.5%	94.6%	99.3%	93.1%	87.9%	61.3%	97.2%	85%	94.1%

From PubChem BioAssay (NCI)
